Compounds without any hit were thinned out: in the full panel of roughly 83,000, 20% have a hit.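 Values shown are percent growth following 48 h exposure of cells in 96-well plates to a single concentration of compound; below 10 was considered active.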 A number with no mark means an inactive call. The source made the active and inactive calls.

This is an account of results in PubChem BioAssay (NCI).

The experiment concerns HS 578T breast. Nature of the experiment: NCI-60 one-dose screen, 48 h (100 = growth as untreated, 0 = no growth, -100 = all killed). The settings on record: 10 µM. The protocol:
Growth inhibition of the HS 578T human tumor cell line is measured as a screen for anti-cancer activity. Cells are grown in 96 well plates and exposed to the test compound for 48 hours. Compounds are tested at a single concentration, which is 10^-5 M for most compounds. The reported endpoint is percent growth (GI% or GIPRCNT), where numbers from 0 - 100% represent growth inhibition, and numbers from -100% - 0 represent cell death. For example, a value of 40 represents 60% growth inhibition. A value of 0 means no net growth occurred over the course of the experiment. A value of -40 indicates 40% of cells at the beginning of the experiment died by the end of the experiment. A value of -100 means all cells are dead at the end of the experiment.
NCI-60 Human Tumor Cell Lines Screen was performed using the standard one-dose NCI protocol, which is described in more detail at https://dtp.cancer.gov/discovery_development/nci-60/default.htm.
Compounds with GIPRCNT values below 10 were considered active. Activity score was based on GIPRCNT using the following formula: […]
Score is 0 for GIPRCNT values of 100 or above, 50 for GIPRCNT values of 0, and 100 for GIPRCNT values of -100.
Regarding `Cc1cc(Cc2cc(C)c(O)c(C)c2)cc(C)c1O`, the growth was 33.8%.

Take `Nc1nc(Nc2ccccc2)n[nH]1`: the growth is 119%.

Consider `CC(=O)O[C@]1(C)CC[C@H]2[C@H](CNCCc3ccc(Cl)cc3)C(=O)O[C@@H]2C2=C(C)C(=O)C[C@H]21`, for which the growth was 150%.

Regarding `CN(C)CCN1C(=O)c2cccc3cc(N)cc(c23)C1=O`, the growth was 57.6%.

Turning to `CCCC#CCN(CC)CC`, the growth was 105%.

Regarding `CC(=O)C1CCC2C3CC(F)C4=CC(=O)CCC4(C)C3C(O)CC12C` (stereo not given), the growth is 122%.

Turning to `Fc1cc(C(F)(F)F)ccc1-c1cncnc1NC1CCCCCC1`, the growth is 102%.

As for `Cc1ccc(NC(=O)Nc2cccnc2)cc1NC(=O)Nc1cccnc1`, the growth is 95.7%.

`COC(=O)C(C(C[N+](=O)[O-])c1ccccc1)=P(c1ccccc1)(c1ccccc1)c1ccccc1` (stereo not given): the growth was 110%.

Take `O=C1/C(=C\c2cn(C(=O)c3ccc(Cl)cc3)c3ccccc23)c2ccccc2N1C(=O)c1ccc(Cl)cc1`: the growth was 80.5%.

For `COc1ccc(-c2cc(-c3cccc(NS(C)(=O)=O)c3)nc(N)c2C#N)cc1`, the growth was -14.3% (active).

Consider `CC(=O)CSC(C)=O`, for which the growth was 101%.

For `O=C(Nc1cccc(-n2cc(-c3ccncc3)c(-c3ccc(O)c(Cl)c3)n2)c1)c1ccc(Cl)c(Cl)c1`, the growth was 53.8%.

Regarding `O=C(Nc1ccc(CO)cc1)c1ccccc1Nc1ccnc(C(F)(F)F)c1`, the growth is 93.7%.

Consider `N#CCCN(NC(=O)OCc1ccccc1)C(=O)OCc1ccccc1`, for which the growth was 103%.

For `Cc1nc2ccccc2c(N)c1-c1cc(C)c2c(C)nc3ccccc3c2n1`, the growth is -32.3% (active).

With `Nc1nc(N=Nc2ccc(O)cc2)cc(=O)[nH]1`, the growth is 108%.

Turning to `C/C(N)=C(\C#N)C(=O)c1ccccc1`, the growth is 111%.

Turning to `COc1ccc(Nc2cc(C)nc(NCCCNc3ccnc4cc(Cl)ccc34)n2)cc1`, the growth is -53.9% (active).

Consider `CC1(C)CCC(=NNC(N)=S)CC1`, for which the growth was 103%.

As to `COc1cc2cc3c(nc2cc1OC)CCN3Cc1ccc(NC(=O)Nc2cc(C(F)(F)F)cc(C(F)(F)F)c2)cc1`, the growth was 77.4%.

In the case of `Cn1c([N+](=O)[O-])cnc1/C=C1\Oc2cc(Cl)ccc2C1=O`, the growth was -2.19% (active).

For the compound `O=C(Nc1nc2ccccc2s1)Nc1ccc([N+](=O)[O-])cc1Cl`, the growth is 70.7%.

In the case of `COc1ccc(Cl)cc1C(=O)Nc1nc2ccc(Cl)cc2s1`, the growth is 102%.

On to `COc1ccc(-c2nnc(-c3c(-c4ccccc4)nc4ncccn34)o2)cc1OC`, for which the growth was 98.3%.

As to `C=C(Cl)[C@@](Cl)(CBr)CC[C@@H](Br)C(C)(C)Cl`, the growth is -29% (active).

Turning to `CN(C)c1ccc(N=C2C=CC(=O)c3ccccc32)cc1`, the growth was 95.6%.

For `COc1ccc(S(=O)(=O)NCCCNc2nccc(-c3c(-c4ccc(F)cc4)nc4sccn34)n2)cc1`, the growth is 83%.

As to `CCOC(=O)C(=Cc1ccc(Br)cc1)C(=O)OCC`, the growth is -16.3% (active).

Take `N#Cc1cc(-c2cc3ccccc3o2)oc1N`: the growth is -37.9% (active).

Turning to `COc1cc(/C=C2\CCCC3=C2N=C2SC=NN2C3c2cc(OC)c(OC)c(OC)c2)cc(OC)c1OC` (stereo not given), the growth is 42.8%.

For `CSC1=NCCCC1`, the growth was 116%.

Consider `COc1ccc(-c2nc3sccn3c2-c2nc3c([nH]2)C(=O)c2ccccc2C3=O)cc1`, for which the growth was 90.6%.

For the compound `COc1cc(-c2cc(/C=C/C(=O)c3ccc4c(c3)OCO4)[nH]n2)cc(OC)c1OC`, the growth was 86.6%.

On to `COc1ccc(-c2nn(-c3cccc(NC(=O)c4ccc5c(c4)OCCO5)c3)cc2-c2ccncc2)cc1Cl`, for which the growth was 1.38% (active).

Consider `COc1ccc(-n2c(SCc3cc(OC)c(OC)c(OC)c3)nc3ccc(C)cc3c2=O)cc1`, for which the growth is 77.7%.

Take `COc1cc(Nc2ncnc(Nc3ccc4c(n3)NC(=O)C(C)(C)O4)n2)cc(OC)c1OC`: the growth was -20.4% (active).

Consider `Nc1c(C(=O)Nc2ccccc2)sc2nc3c(cc12)CCCC3`, for which the growth was 36.8%.

Take `O=C1/C(=C\c2ccc(Cl)cc2)CN(C(=S)Nc2ccccc2)C/C1=C\c1ccc(Cl)cc1`: the growth was -23.1% (active).

For the compound `O=C(N/N=C/c1ccccc1)C(Oc1ccccc1)c1ccccc1` (stereo not given), the growth was 98.4%.
